Sampled rows, rich in hits. Any-hit rate of the full collection: about 3.5%.
rCAG RNA binder: molecules binding r(CAG) RNA repeats; AID 651821; r(CAG) RNA repeat, TO-PRO-1 dye displacement fluorescence; 370,000 tested, 1.3% active; inhibition, % at 3 µM;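 active means inhibition above the plate cutoff, the mean of all test compounds on that plate plus 3 SD, cut at about 35% in these data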;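 further: 0% = DMSO alone and 100% = 100 µM mitoxantrone as full dye displacement; higher means more dye released from RNA so lower well fluorescence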
DNMT1 inh: blocks human DNA methyltransferase DNMT1; DNMT1 molecular beacon, Hinp1I cleavage, fluorescence; P26358; 360,000 tested, 0.83% active; inhibition (reported as % activation of signal), % at 10 µM; in the data active means inhibition above about 50%
PG9 Ab binder: small molecules binding HIV-1 gp120 antibody PG9 | TR-FRET gp120-PG9 antibody binding | inhibition, % at 6.7 µM | AID 624416 | 360,000 tested, 0.43% active; in the data active means inhibition above about 8.5%
LEDGF integ inh: blocks HIV-1 LEDGF/p75-dependent DNA integration; 370,000 tested, 0.64% active; AID 743269; inhibition, % at 3.7 µM; TR-FRET IN-LEDGF/p75 DNA integration, Eu/Cy5;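 active means inhibition above the screen-wide mean plus 3 SD, cut at about 13% in these data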;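 further: signal is the Cy5 over europium emission ratio at 671 and 618 nm; 0% = plate median of compound wells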
MBD2 inh: MBD2-methylated oligo binding inhibition; TR-FRET, MBD2 binding to methylated oligonucleotide; inhibition, % at 4.4 µM; 370,000 tested, 0.31% active; AID 686964; in the data active means inhibition above about 13%
UHRF1 MBD2 ctr: blocks human UHRF1 binding to methylated DNA; 370,000 tested, 0.75% active; inhibition, % at 4.4 µM; AID 687016; Q96T88; UHRF1 binding to methylated oligo, TR-FRET; in the data active means inhibition above about 21%;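 further: UHRF1 SRA domain binding a hemimethylated CpG hairpin DNA probe; 0% = median of test compound wells and 100% = reference inhibitor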
PG9 bind confirm: confirmation of small molecules binding HIV-1 gp120 antibody PG9 | TR-FRET PG9 antibody binding, biochemical | inhibition, % at 6.7 µM | 1,500 tested, 90% active | shares compounds with PG9 Ab binder; in the data active means inhibition above about 9%
PGV04 Ab binding: binds control antibody PGV04 in PG9 binder counter-screen. inhibition, % at 6.7 µM. AID 651604. 1,500 tested, 95% active. shares compounds with PG9 Ab binder. TR-FRET PGV04 antibody-gp120 binding, biochemical; in the data active means inhibition above about 9.5%
PG9 bind DR: small molecules binding HIV-1 gp120 antibody PG9; shares compounds with PG9 Ab binder; TR-FRET PG9 antibody-gp120 binding inhibition; IC50, µM; 95 tested, under 10 active; AID 651848; in the data active means IC50 below about 10 µM
PGV04 DR counter: PGV04 binding, dose response counter-screen; shares compounds with PG9 Ab binder; TR-FRET binding to control antibody PGV04; IC50, µM; 95 tested, 20% active; AID 651937
PG126 DR counter: binds control antibody PG126 in PG9 counter-screen; shares compounds with PG9 Ab binder; TR-FRET binding to antibody PG126, counterscreen; IC50, µM; 95 tested, 20% active
* hit, by the source's call; i = inactive; . = no result shown; ! = a repeat was not active. Unless noted, no stated cut-off is given here; in the data, active means IC50 below about 9 µM; inactive means the rest.

SMILES	rCAG RNA binder	DNMT1 inh	PG9 Ab binder	LEDGF integ inh	MBD2 inh	UHRF1 MBD2 ctr	PG9 bind confirm	PGV04 Ab binding	others
COc1cc2c(cc1OC)C(c1ccccc1)N(C(=O)c1ccco1)CC2 (stereo unspecified)	2	0	0	-4	1	2	.	.
CN1C(=O)c2cc(NC(=O)Cc3ccccc3)ccc2OC[C@H]2O[C@H](CC(=O)O)CC[C@H]21	3	.	.	-3	-5	0	.	.
N#Cc1cc2c(nc1SCC(=O)NCc1ccc3c(c1)OCO3)CCCCC2	-1	0	14*	-4	1	0	17*	26*
O=C(CSc1nnc(-c2n[nH]c3ccccc23)n1-c1ccccc1)Nc1cccc(Cl)c1	3	-5	2	0	-1	1	.	.
COc1cc(C(=S)N2CCOCC2)cc(OC)c1OC(=O)c1ccc(F)cc1	-5	3	-1	-4	3	1	.	.
O=S1(=O)N[C@@H](Cc2ccccc2)COc2cc(N3CC[C@H](O)C3)ccc21	0	.	-2	1	2	19	.	.
CC1=Nc2ccc(C)cc2/C1=C/c1c(N)n2oc(C)cc2nc1=O	9	56*!	17*!	-4	-1	3	20*	43*
Fc1ccc2nc(Nc3nc4c(F)cccc4s3)sc2c1	21	-3	11*	-4	0	5	14*	21*
Cc1cc(NC(=O)c2cc(-c3ccccn3)nc3ccc(Br)cc23)no1	-1	12	21*	-3	1	-2	32*	67*
CCn1c(SCc2nc(-c3ccccc3)no2)nnc1-c1ccco1	-3	0	15*	-3	3	-2	49*	61*
CSc1sc(-c2nnc(SCC(=O)Nc3ccc(Cl)cc3)n2C)c2c1C=CCC2	1	-4	29*	-1	-1	2	38*	52*
COC(=O)c1nn(-c2ccc(C)cc2)c2nnc(Cc3ccccc3)c(=O)n12	-4	4	23*	-1	2	2	19*	28*
O=C(Cn1c(-c2ccccc2Cl)nc2ccccc21)Nc1cccc(Cl)c1	1	4	-3	3	0	-1	.	.
OCC1(Cc2cccc(F)c2)CCN(Cc2cccc3nccnc23)CC1	-5	-1	-3	0	-4	-2	.	.
COc1ccc(C(C)=O)cc1CN1C(=O)C(Cc2ccccc2)ON=C1c1ncccc1C (stereo unspecified)	-2	2	0	-1	1	1	.	.
Nc1ccc(-c2nc3ccc(N)cc3[nH]2)cc1	3	-18	-15	-6	0	-7	.	.
Cc1nc(SCC(=O)Nc2ccccc2Cl)c2c(C)c(C)sc2n1	6	39	19*	1	-5	1	12*	17*
CCOc1ncccc1C(=O)Nc1ccc(Cl)c(S(=O)(=O)N2CCCC2)c1	4	-4	11*	-6	6	3	7	10*
O=c1oc(-c2ccccc2F)nc2c1cnn2-c1ccccc1	0	4	20*	1	0	-4	49*	58*
COc1ccc(-c2nn(C)c3sc(C(=O)NCc4ccco4)cc23)cc1OC	4	-7	10*	1	-1	-2	13*	18*
O=C(Nc1ccccc1)c1cnc(-c2ccccc2)nc1-c1ccccc1	1	1	16*	2	2	2	20*	28*

From PubChem
